According to PubChem BioAssay (NCATS):
Inconclusive results are not listed. Active and inactive are the calls of the source. The call rests on the fitted dose curve; in most records, active means well fitted inhibition curve with a large enough effect; inconclusive means small, poorly fitted or top-dose-only effect; inactive means flat fitted curve, though single readings scatter.

System: CRL-7250
Assay: qHTS assay to identify novel small-molecules to repurpose for Merkel cell carcinoma treatment (AID 1296009); further: nearly all actives have a fitted effect of over 60% in size
Details: MCC and control cell lines, CellTiter-Glo viability, 72 h; series mostly up to 92 µM; activity change, negative = cytotoxicity: at the top concentration
In short: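 Viability readout: ATP luminescence (CellTiter-Glo) after 72 hr drug exposure at 37 degree celsius. Dose-response format was 8 points for NPC and 11 points for MIPE; data normalized to in-plate controls.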

Row | SMILES | outcome
1 | C=C1CCC2C(C)(C(=O)OC)CCCC2(C)C1CCC(C)CC(=O)O (stereo not drawn) | inactive
2 | OCC(O)C(c1c[nH]c2ccccc12)c1c[nH]c2ccccc12 (stereo not drawn) | inactive
3 | C/C=C/C=C/C(CC(=O)O)Nc1ccc(C=O)cc1 (stereo not drawn) | inactive
4 | CC(C)(C)OC(=O)c1ncn2c1C(C)(C)Nc1ccccc1-2 | inactive
5 | OC/C=C/C=C/[C@H]1Cc2cc(O)cc(O)c2O1 | inactive
6 | N#Cc1c[nH]c2c(C(=O)N3CCN(CCc4ccc(F)cc4)CC3)cccc12 | inactive
7 | COc1c2c(c(C)c3c1C(=O)OC3)OC1(C)CC(O)C34OC(OC)(OC3(C)C)C(O)CC4(C)C1C2 (stereo not drawn) | inactive [at 17.4 µM]
8 | CCOC(=O)[C@H](CCc1ccccc1)N[C@@H](C)C(=O)N1C2CCCCC2C[C@H]1C(=O)O (stereo partly drawn) | inactive
9 | COc1cc([C@@H](O[C@@H]2O[C@H](CO)[C@@H](O)[C@H](O)[C@H]2O)[C@@H]2CO[C@H](c3ccc(O)c(OC)c3)[C@H]2CO)ccc1O | inactive [at 17.4 µM]
10 | CC1(C)C2CCC1(C)C(OC(=O)C(O)(CC(=O)O)CC(=O)O)C2 (stereo not drawn) | inactive
11 | C=CC1C(O[C@@H]2O[C@H](CO)[C@@H](O)[C@H](O)[C@H]2O)OC=C(C(=O)OC)C1CC(=O)O (stereo partly drawn) | inactive [at 17.4 µM]
12 | C=C1CCC2C(C)(C(=O)O)CCCC2(C)C1CCC1=CCOC1=O (stereo not drawn) | inactive
13 | COc1c2c(c(C)c3c1C(=O)OC3)OC1(C)CC(O)C(C(C)(C)O)C(C)(CCC(=O)O)C1C2 (stereo not drawn) | inactive [at 17.4 µM]
14 | OC[C@H]1O[C@@H](OCCc2ccccc2)[C@H](O[C@@H]2OC[C@@H](O)[C@H](O)[C@H]2O)[C@@H](O)[C@@H]1O | inactive [at 17.4 µM]
15 | CCn1c(=O)n([C@H]2CCCN(c3nccc(-c4cc5ccccc5o4)n3)C2)c2ccccc21 | inactive
16 | COc1cc(C(=O)O)ccc1OC1OC(CO)C(O)C(O)C1O (stereo not drawn) | inactive
17 | CC1OC(OC2C(OC3C(O[C@H]4CC[C@@]5(C)C(CC[C@]6(C)C5CC=C5C7CC(C)(C)CC(O)[C@]7(C)CC[C@]56C)C4(C)C)OC(C(=O)O)C(O)C3O)OCC(O)C2O)C(O)C(O)C1O (stereo partly drawn) | inactive [at 9.27 µM]
18 | C/C(=C\CCC(C)CCO)C(=O)O[C@@H]1[C@@H](O)[C@H](OC2OC=C(C(=O)O)C3CCC(C)(O)C23)O[C@H](CO)[C@H]1O (stereo partly drawn) | inactive [at 17.4 µM]
19 | CC(C)C(C(=O)N(C)C(C)C(N)=O)N(C)C(=O)C1CCCN1C(=O)/C=C/C=C/C(O)C(C)O (stereo not drawn) | inactive [at 17.4 µM]
20 | COc1cc(/C=C/C(=O)O[C@H]2C[C@@H]3C(C(=O)O)=CO[C@@H](O[C@@H]4O[C@H](CO)[C@@H](O)[C@H](O)[C@H]4O)[C@@H]3[C@H]2C)ccc1O | inactive [at 17.4 µM]
21 | CC1CC(=O)C2C(O)(C1)CC(O)C13OC1c1c(O)cccc1C(=O)C23O (stereo not drawn) | inactive
22 | C/C=C(/C)C(=O)O[C@H]1C[C@]2(C)O[C@@H]2[C@@H](OC(C)=O)[C@@]2(C)CC[C@@](O)(C(C)C)[C@H]12 | inactive
23 | CCC(C)/C=C(C)/C=C/C1=CC2=CC(=O)C(C)(O)C(OC(C)=O)C2CO1 (stereo not drawn) | inactive
24 | O=S(=O)(Nc1cc(Cl)c(Oc2cnc3ccccc3c2)c(Cl)c1)c1ccc(Cl)cc1Cl | inactive
25 | CC1(C)CC2C3=CCC4C5(C)CCC(OC6OC(CO)C(O)C(OC7OC(CO)C(O)C(OC8OC(CO)C(O)C(OC9OC(COC%10OC(CO)C(O)C(O)C%10O)C(O)C(O)C9O)C8O)C7O)C6O)C(C)(C)C5CCC4(C)C3(C)CCC2(C(=O)O)CC1O (stereo not drawn) | inactive [at 9.27 µM]
26 | CC1(C)CC[C@]2(C(=O)O)CC[C@]3(C)C(=CCC4[C@@]5(C)C[C@@H](O)[C@H](O)[C@@](C)(CO)C5CC[C@]43C)C2C1 (stereo partly drawn) | inactive [at 17.4 µM]
27 | CC1(C)CC[C@@]2(C(=O)O[C@@H]3O[C@H](CO)[C@@H](O)[C@H](O)[C@H]3O)C(C1)C1=CCC3[C@@]4(C)CC[C@@H](O[C@@H]5O[C@H](C(=O)O)[C@@H](O[C@@H]6OC[C@@H](O)[C@H](O)[C@H]6O)[C@H](O[C@@H]6OC[C@](O)(CO)[C@H]6O)[C@H]5O)C(C)(C)C4CC[C@@]3(C)[C@]1(C)C[C@H]2O (stereo partly drawn) | inactive [at 9.27 µM]
28 | N#CCc1ccc(O)cc1O[C@@H]1O[C@H](CO)[C@@H](O)[C@H](O)[C@H]1O | inactive
